# “And” between values parts separate entries of the source, which are not always exact repeats. Equal entries are not always repeated. Inconclusive results are not listed. Some structures have more than one record in an assay (separate samples or runs), and their calls can disagree. The source made the active and inactive calls. How the source made its calls: active means hit-call score of the fitted dose curve at least 0.9, where 1 is the maximum; inconclusive means response in the unintended direction; inactive means score below 0.9.
# Tests used:
# [1] = molecular target: Estrogen receptor (Homo sapiens) + Estrogen receptor beta (Homo sapiens) (UniProt P03372+Q92731); assay: OT_ER_ERaERb_1440: Odyssey Thera (OT) 24-hour HEK293T Protein-Complementation Assay for Estrogen Receptor-alpha/-beta Homodimer (AID 2283356);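 further: heteromer of ER alpha and ER beta binding domains; hits raise reporter fluorescence and both agonists and antagonists give an increase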
# Method in brief: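 Fragment complementation between ER alpha (310-547) and ER beta (263-489) ligand-binding domains in HEK293T cells; signal read 24 h post-dosing by laser scanning cytometer. Gain of fluorescence relative to DMSO fitted.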
# [2] = molecular target: human Peroxisome Proliferator-activated Receptor alpha (PPARa), PPARA (gene 5465) (UniProt Q07869); assay: NVS_NR_hPPARa: NovaScreen (NVS) Nuclear Receptor Binding Assay for human Peroxisome Proliferator-activated Receptor alpha (PPARa) (AID 2283359);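 further: activity means loss of TR-FRET signal versus DMSO baseline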
# Method in brief: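 Loss of TR-FRET binding signal relative to DMSO was measured 1 h after chemical addition to extracted receptor protein. Chemicals were first tested in duplicate at 25 uM, and actives were followed up in concentration series.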
# PGR (gene 5241) = PGR (gene 5241) (UniProt P06401); assay: NVS_NR_hPR: NovaScreen (NVS) Nuclear Receptor Binding Assay for human Progestron Receptor (PR) (AID 2283360);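 further: active means loss of bound radioligand signal versus DMSO baseline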
# Method in brief: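 Competitive displacement of a labelled radioligand from T47D-derived receptor protein is measured in a cell-free format. Initial testing uses 25 uM in duplicate, with positive and negative controls on every plate.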
# [3] = molecular target: human Norepinephrine Transporter (NET), SLC6A2 (gene 6530) (UniProt P23975); assay: NVS_TR_hNET: NovaScreen (NVS) Transporter Assay for human Norepinephrine Transporter (NET) (AID 2283377);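 further: cell-free membrane protein extracted from CHO cells expressing human NET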;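 on AC50: displacement of radioligand from human NET seen as loss of scintillation signal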
# Method in brief: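 Single-concentration duplicate screen at 25 uM, then concentration-response for actives; displacement of specific radioligand from human NET in CHO membrane extracts, filter-based scintillation detection at 1 h relative to DMSO.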
# [4] = molecular target: Retinoic acid receptor alpha (Homo sapiens) (UniProt P10276); assay: NVS_NR_hRAR_Antagonist: NovaScreen (NVS) Nuclear Receptor Binding Assay for human Retinoic Acid Alpha Receptor Antagonism (RAR) (AID 2283358)
# Method in brief: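 RARalpha antagonism was read by TR-FRET as loss of binding signal versus DMSO, 2 h after chemical addition, in a biochemical format. Single-concentration duplicates (25 uM) were run first, and actives were retested in concentration series.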
# [5] = molecular target: human Thyroid Receptor Alpha (TRa), THRA (gene 7067) (UniProt P10827); assay: NVS_NR_hTRa_Antagonist: NovaScreen (NVS) Nuclear Receptor Binding Assay for human Thyroid Receptor Alpha Antagonism (TRa) (AID 2283362);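 further: activity is loss of signal relative to DMSO baseline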
# Method in brief: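 Actives from a duplicate 25 uM single-point screen were retested in concentration series. The cell-free antagonist-format binding assay was read by AlphaLISA chemiluminescence at 1 h, scored as signal loss relative to DMSO.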
# [6] = molecular target: Peroxisome proliferator-activated receptor gamma (Homo sapiens) (UniProt P37231); assay: NVS_NR_hPPARg: NovaScreen (NVS) Nuclear Receptor Binding Assay for human Peroxisome Proliferator-activated Receptor gamma (PPARg) (AID 2283370)
# Method in brief: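 Fluorescence polarization readout of ligand binding to extracted human PPARg, measured at 2 h. Duplicate single-point screen at 25 uM, then concentration-series retesting; activity defined as signal loss versus DMSO.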
# [7] = molecular target: mouse Estrogen Receptor alpha (Era), Esr1 (gene 13982) (UniProt P19785); assay: NVS_NR_mERa: NovaScreen (NVS) Nuclear Receptor Binding Assay for mouse Estrogen Receptor alpha (Era) (AID 2283378);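 further: hit means loss of bound radioligand signal relative to DMSO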
# Method in brief: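 Filter radiodetection of radioligand displacement from extracted receptor protein, measured 18 h post-dose. Single 25 uM concentration in duplicate initially, with concentration-series follow-up. Binding loss fitted relative to DMSO.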
# [8] = molecular target: rat Mineralocorticoid Receptor (MR), Nr3c2 (gene 25672) (UniProt P22199); assay: NVS_NR_rMR: NovaScreen (NVS) Nuclear Receptor Binding Assay for rat Mineralocorticoid Receptor (MR) (AID 2283355)
# Method in brief: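 Primary HTS ran in duplicate at a single 25 uM concentration, with concentration-series follow-up for actives. Receptor source: adrenalectomized rat brain supernatant, cell-free. Radioligand displacement read by scintillation at 24 h, relative to DMSO baseline.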
# [9] = molecular target: Nuclear receptor subfamily 1 group I member 2 (Homo sapiens) (UniProt O75469); assay: NVS_NR_hPXR: NovaScreen (NVS) Nuclear Receptor Binding Assay for human Pregnane X Receptor (PXR) (AID 2283365);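 further: a drop in FRET signal versus DMSO baseline means the compound binds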
# Method in brief: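 Human PXR binding measured by TR-FRET in a cell-free format, 2 h exposure. Single-concentration duplicates at 25 uM preceded concentration-response retests of actives; endpoint fitted positively relative to DMSO, loss of signal indicating binding.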
# [10] = system: guinea pig Dopamine Transporter (DAT), gene 100714898; assay: NVS_TR_gDAT: NovaScreen (NVS) Transporter Assay for guinea pig Dopamine Transporter (DAT) (AID 2283369);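 further: active compounds lower bound radioligand signal relative to DMSO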
# Method in brief: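 Radioligand displacement on membranes from guinea pig striatum, 2 h exposure, bound label counted by filtration and scintillation. Tested at 25 uM in duplicate, then actives in concentration series to 50 uM; DMSO as negative control.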
# [11] = system: rat Norepinephrine Transporter (NET), gene 83511; assay: NVS_TR_rNET: NovaScreen (NVS) Transporter Assay for rat Norepinephrine Transporter (NET) (AID 2283373)
# Method in brief: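 Competitive radioligand displacement at the rat NET using forebrain membrane preparations, 1 h incubation, filter-based scintillation readout. Primary testing in duplicate at a single 25 uM concentration; confirmed actives retested across concentrations.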
# [12] = molecular target: Norway rat Vesicular Monoamine Transporter (VMAT2), neurotransmitter transporter, Slc18a2 (gene 25549) (UniProt Q01827); assay: NVS_TR_rVMAT2: NovaScreen (NVS) Transporter Assay for Norway rat Vesicular Monoamine Transporter (VMAT2), neurotransmitter transporter (AID 2283376);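 further: actives lower the bound radioligand signal below the DMSO level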
# Method in brief: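 Using rat forebrain membranes, specific radioligand binding to VMAT2 was measured by filtration and scintillation counting after 1 hour. Chemicals screened at 25 uM in duplicate, actives retested in concentration series, DMSO baseline.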
# [13] = molecular target: Glucocorticoid receptor (Homo sapiens) (UniProt P04150); assay: NVS_NR_hGR: NovaScreen (NVS) Nuclear Receptor Binding Assay for human Glucocorticoid Receptor (GR) (AID 2283363);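 further: activity is loss of specific radioligand binding signal relative to DMSO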
# Method in brief: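 Compounds first tested in duplicate at 25 uM, actives followed up in concentration series. Binding to extracted GR protein measured as competitive radioligand displacement, filter scintillation read 16 h post-dosing, normalised to DMSO.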
# [14] = molecular target: guinea pig Sigma Receptor, Non-selective Binding, SIGMAR1 (gene 100135589) (UniProt Q60492); assay: NVS_OR_gSIGMA_NonSelective: NovaScreen (NVS) Nuclear Receptor Binding Assay for guinea pig Sigma Receptor, Non-selective Binding (AID 2283367)
# Method in brief: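 Guinea pig brain membrane sigma sites were labelled with a radioligand, and bound radioactivity was counted after filtration 1 h post-dose. Compounds were screened at 25 uM in duplicate, then retested as concentration series when active.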
# Sequence of PGR (gene 5241) (P06401 whole entry, looked up): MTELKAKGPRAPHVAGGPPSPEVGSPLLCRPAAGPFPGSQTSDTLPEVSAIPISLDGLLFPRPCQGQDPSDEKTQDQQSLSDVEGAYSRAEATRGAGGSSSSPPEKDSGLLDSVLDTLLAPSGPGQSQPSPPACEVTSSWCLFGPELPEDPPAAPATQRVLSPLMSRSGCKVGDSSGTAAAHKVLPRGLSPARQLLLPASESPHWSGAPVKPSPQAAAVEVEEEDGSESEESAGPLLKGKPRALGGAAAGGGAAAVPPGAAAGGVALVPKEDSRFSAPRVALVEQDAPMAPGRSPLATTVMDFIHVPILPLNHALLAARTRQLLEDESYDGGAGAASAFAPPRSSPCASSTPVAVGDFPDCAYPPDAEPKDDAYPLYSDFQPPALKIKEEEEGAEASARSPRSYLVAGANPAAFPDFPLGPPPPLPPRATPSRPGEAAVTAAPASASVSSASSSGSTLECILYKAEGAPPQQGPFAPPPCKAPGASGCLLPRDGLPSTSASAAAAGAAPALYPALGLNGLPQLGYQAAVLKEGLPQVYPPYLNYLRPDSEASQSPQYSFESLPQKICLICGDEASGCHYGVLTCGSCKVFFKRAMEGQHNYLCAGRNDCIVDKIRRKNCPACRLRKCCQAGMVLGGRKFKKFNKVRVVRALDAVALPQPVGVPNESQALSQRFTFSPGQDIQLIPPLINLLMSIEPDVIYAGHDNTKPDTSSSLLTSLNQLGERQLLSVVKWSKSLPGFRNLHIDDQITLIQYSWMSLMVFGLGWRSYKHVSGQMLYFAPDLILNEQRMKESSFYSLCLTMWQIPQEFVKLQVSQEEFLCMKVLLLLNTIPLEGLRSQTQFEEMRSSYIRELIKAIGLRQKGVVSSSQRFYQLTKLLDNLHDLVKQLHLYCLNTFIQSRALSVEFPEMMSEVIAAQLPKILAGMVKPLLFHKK
# Sequence of Peroxisome proliferator-activated receptor gamma (Homo sapiens) (P37231 whole entry, looked up): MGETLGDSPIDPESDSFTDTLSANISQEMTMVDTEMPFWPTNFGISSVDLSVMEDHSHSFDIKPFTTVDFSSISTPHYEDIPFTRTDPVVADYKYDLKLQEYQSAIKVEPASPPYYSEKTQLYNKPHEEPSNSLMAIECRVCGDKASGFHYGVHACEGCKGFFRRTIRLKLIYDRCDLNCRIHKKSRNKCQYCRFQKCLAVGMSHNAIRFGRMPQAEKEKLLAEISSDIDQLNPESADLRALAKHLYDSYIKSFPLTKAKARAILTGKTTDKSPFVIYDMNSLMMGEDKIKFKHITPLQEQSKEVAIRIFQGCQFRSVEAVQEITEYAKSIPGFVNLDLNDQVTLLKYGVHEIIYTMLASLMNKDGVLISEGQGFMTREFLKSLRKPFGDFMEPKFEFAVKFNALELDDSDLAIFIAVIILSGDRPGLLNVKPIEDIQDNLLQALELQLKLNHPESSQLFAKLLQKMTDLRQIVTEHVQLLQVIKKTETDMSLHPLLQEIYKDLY
# Sequence of human Peroxisome Proliferator-activated Receptor alpha (PPARa), PPARA (gene 5465) (Q07869 whole entry, looked up): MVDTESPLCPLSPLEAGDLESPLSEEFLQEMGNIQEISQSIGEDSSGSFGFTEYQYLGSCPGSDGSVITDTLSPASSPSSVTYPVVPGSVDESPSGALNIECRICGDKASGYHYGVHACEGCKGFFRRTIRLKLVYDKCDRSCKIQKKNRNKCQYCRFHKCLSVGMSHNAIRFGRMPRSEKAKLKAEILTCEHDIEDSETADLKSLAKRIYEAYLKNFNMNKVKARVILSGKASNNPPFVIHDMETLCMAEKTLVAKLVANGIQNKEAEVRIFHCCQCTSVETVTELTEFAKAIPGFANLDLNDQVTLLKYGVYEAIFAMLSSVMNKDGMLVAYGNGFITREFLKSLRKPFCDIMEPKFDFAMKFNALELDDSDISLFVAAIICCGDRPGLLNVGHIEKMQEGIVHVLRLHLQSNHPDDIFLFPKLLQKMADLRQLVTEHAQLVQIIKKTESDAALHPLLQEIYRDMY
# Sequence of human Norepinephrine Transporter (NET), SLC6A2 (gene 6530) (P23975 whole entry, looked up): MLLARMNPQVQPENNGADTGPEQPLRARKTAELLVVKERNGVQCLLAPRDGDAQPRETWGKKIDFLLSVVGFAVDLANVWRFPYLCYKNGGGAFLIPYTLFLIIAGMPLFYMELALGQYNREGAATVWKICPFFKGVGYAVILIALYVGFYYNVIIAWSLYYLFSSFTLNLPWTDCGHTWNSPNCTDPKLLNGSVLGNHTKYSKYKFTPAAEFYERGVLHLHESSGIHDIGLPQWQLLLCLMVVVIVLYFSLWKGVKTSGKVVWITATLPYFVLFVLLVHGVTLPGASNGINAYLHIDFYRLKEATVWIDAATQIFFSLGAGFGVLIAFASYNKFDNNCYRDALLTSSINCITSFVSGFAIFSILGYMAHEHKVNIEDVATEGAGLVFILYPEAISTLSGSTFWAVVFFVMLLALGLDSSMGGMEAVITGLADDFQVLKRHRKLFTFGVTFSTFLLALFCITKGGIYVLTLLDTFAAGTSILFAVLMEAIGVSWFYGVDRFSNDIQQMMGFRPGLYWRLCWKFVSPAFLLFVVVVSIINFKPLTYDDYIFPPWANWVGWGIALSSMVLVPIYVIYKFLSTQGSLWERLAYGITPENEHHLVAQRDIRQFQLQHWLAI
# Sequence of Glucocorticoid receptor (Homo sapiens) (P04150 whole entry, looked up): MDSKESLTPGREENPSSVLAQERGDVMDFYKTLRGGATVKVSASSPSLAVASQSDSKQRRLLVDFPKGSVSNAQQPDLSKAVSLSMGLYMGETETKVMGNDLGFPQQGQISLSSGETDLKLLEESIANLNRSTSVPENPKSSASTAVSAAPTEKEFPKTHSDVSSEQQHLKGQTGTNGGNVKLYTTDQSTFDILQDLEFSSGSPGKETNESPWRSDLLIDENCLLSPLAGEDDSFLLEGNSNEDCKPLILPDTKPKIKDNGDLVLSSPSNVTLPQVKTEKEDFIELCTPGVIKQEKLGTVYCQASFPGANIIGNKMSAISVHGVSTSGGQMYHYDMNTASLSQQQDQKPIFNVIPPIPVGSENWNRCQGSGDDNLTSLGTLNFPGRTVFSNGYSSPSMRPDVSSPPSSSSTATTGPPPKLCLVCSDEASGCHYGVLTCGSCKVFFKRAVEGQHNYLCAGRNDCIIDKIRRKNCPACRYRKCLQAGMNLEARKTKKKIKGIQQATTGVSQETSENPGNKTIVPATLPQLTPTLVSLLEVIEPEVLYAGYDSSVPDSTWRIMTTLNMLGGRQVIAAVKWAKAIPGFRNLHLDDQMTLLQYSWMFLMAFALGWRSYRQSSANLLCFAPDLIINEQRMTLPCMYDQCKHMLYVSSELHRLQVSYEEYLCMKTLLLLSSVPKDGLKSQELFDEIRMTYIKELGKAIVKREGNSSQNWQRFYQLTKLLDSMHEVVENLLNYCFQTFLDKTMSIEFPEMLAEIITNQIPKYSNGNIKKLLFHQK
# Sequence of rat Mineralocorticoid Receptor (MR), Nr3c2 (gene 25672) (P22199 whole entry, looked up): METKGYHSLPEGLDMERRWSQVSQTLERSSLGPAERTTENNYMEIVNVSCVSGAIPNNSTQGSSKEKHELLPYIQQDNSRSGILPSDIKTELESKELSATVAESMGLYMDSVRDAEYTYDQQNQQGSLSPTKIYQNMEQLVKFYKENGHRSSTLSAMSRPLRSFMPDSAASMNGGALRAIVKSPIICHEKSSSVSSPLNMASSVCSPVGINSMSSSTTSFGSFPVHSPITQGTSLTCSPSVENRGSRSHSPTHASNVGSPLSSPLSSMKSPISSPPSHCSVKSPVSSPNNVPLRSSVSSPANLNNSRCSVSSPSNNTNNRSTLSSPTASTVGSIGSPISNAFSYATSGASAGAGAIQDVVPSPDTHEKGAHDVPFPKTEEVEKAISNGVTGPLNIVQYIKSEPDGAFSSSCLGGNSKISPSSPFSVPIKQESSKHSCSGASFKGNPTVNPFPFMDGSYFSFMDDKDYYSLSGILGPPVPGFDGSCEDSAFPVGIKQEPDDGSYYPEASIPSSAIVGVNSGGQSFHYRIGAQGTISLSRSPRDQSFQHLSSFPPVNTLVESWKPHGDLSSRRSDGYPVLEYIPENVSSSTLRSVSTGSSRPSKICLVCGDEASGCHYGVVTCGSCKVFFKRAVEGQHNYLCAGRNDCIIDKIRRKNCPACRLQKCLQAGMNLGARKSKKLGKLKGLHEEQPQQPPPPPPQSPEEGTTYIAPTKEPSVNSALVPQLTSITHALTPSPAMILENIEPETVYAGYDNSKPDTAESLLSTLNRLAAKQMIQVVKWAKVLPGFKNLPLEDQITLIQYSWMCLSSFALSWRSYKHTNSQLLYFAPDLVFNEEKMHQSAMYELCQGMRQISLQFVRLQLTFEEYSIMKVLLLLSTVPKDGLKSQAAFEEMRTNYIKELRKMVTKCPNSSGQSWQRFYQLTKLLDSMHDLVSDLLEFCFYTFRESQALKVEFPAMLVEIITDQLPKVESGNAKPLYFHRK
# Sequence of mouse Estrogen Receptor alpha (Era), Esr1 (gene 13982) (P19785 whole entry, looked up): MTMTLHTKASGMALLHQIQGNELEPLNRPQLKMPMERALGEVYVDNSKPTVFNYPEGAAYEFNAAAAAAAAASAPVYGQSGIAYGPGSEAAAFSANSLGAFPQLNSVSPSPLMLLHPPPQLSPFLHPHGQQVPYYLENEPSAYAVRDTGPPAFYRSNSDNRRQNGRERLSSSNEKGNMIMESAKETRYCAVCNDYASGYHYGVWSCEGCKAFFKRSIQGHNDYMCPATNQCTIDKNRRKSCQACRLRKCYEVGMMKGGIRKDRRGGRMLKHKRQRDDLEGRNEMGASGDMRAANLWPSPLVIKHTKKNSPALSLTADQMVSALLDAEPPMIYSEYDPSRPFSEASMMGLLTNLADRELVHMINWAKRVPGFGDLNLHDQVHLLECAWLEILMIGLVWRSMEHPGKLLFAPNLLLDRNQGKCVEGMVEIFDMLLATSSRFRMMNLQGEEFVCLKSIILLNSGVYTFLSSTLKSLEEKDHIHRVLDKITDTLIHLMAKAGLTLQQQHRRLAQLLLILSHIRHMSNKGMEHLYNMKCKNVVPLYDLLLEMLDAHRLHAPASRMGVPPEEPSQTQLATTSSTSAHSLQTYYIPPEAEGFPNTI
structure (smiles),measurement,setting,value
Cc1ccc(O)c(C)c1,outcome,[1],inactive
same,outcome,[2],inactive
same,outcome,PGR (gene 5241),inactive
same,AC50,[3],11.5 µM (active)
O=C(O)C(F)(F)C(F)(F)C(F)(F)C(F)(F)C(F)(F)F,outcome,[1],inactive
same,outcome,[2],inactive
CN(C)c1nc(=O)n(C2CCCCC2)c(=O)n1C,outcome,[1],inactive
Oc1ccc(Cl)cc1Cl,outcome,[1],inactive
same,outcome,[4],inactive
same,outcome,PGR (gene 5241),inactive
same,outcome,[5],inactive
same,outcome,[6],inactive
same,AC50,[3],9.75 µM (active)
same,outcome,[7],inactive
CCC(C)(c1ccc(O)cc1)c1ccc(O)cc1,outcome,[8],inactive
same,outcome,[2],inactive
same,AC50,PGR (gene 5241),10.2 µM (active)
same,AC50,[9],16.7 µM (active) and 11.4 µM (active) and 9.16 µM (active)
same,AC50,[10],17.3 µM (active)
same,AC50,[6],5.51 µM (active)
same,outcome,[11],inactive
same,AC50,[12],5.28 µM (active)
same,AC50,[3],8.33 µM (active)
Cc1cc2c3c(c1)C(c1ccccc1)=N[C@@H](NC(=O)c1ccncc1)C(=O)N3CC2,outcome,[1],inactive
same,outcome,[2],inactive
same,AC50,[6],4.96 µM (active)
same,outcome,[12],inactive
C[C@]12CCC(=O)C=C1CC[C@@H]1[C@@H]2CC[C@@]2(C)[C@H]1CC[C@]2(C)O,AC50,[8],0.0685 µM (active)
same,AC50,PGR (gene 5241),0.175 µM (active)
same,AC50,[13],401 nM (active) and 201 nM (active) and 306 nM (active)
same,AC50,[9],9 µM (active) and 8.26 µM (active)
same,outcome,[9],inactive
same,AC50,[14],7.29 µM (active)
same,outcome,[7],inactive
ClC1=C(Cl)[C@]2(Cl)[C@@H]3[C@@H](Cl)[C@H]4O[C@H]4[C@@H]3C1(Cl)C2(Cl)Cl,AC50,[1],50 µM (active)
CCCCCCOC(=O)c1ccccc1C(=O)OCCCCCC,outcome,[8],inactive
same,outcome,[7],inactive
CC(C)(O)C(=O)Nc1ccc([N+](=O)[O-])c(C(F)(F)F)c1,outcome,[1],inactive
same,outcome,[2],inactive
same,outcome,PGR (gene 5241),inactive
same,outcome,[9],inactive
same,AC50,[7],2.7 µM (active)
same,outcome,[7],inactive
CC#Cc1cc(C)nc(Nc2ccccc2)n1,outcome,[8],inactive
same,outcome,[1],inactive
same,outcome,[3],inactive
O=C(NC(=O)c1c(F)cccc1F)Nc1cc(Cl)c(OC(F)(F)C(F)F)c(Cl)c1,outcome,[1],inactive
N#Cc1ccc(N(CC(N)=O)CC(F)(F)F)cc1C(F)(F)F,outcome,[1],inactive
NS(=O)(=O)C(F)(F)C(F)(F)C(F)(F)C(F)(F)C(F)(F)C(F)(F)C(F)(F)C(F)(F)F,AC50,[1],80.2 µM (active)
same,outcome,[2],inactive
same,outcome,[6],inactive
same,outcome,[7],inactive
CN(C)CCO,outcome,[1],inactive
CCCN(CCC)N=O,outcome,[1],inactive
same,outcome,[4],inactive
same,outcome,[2],inactive
same,outcome,[14],inactive
same,outcome,[7],inactive

# — PubChem BioAssay (EPA / NIEHS)
